GFP signal change (wild-type ribosome), OD600 change and RFP signal change data for 32 molecules are collected here from PubChem BioAssay AID720706 (Broad Institute, 2013).

Structures are written as SMILES. Several values for one entry are separate records, joined by “and”; a condition that tells them apart may be missing. Identical values can stand only once. Out of some 350,000 compounds screened, about 5,500 (1.6%) were called active.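 The calls were made as follows: active = significant combined selectivity score with lowered wild-type GFP, culture density cut under 30%, mutant RFP and density less affected; inactive = any of these conditions unmet.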 Only a selection was taken, and actives are over-represented in it overall.

The assay is described as follows: reduced GFP signal of wild-type E. coli, primary screen, bacterial rRNA inhibitor project, GFP/RFP fluorescence, OD600, single point (AID 720706). The conditions noted are these: E. coli WT GFP vs humanized-ribosome RFP mutants, 24 h; GFP signal change (wild-type ribosome): stronger effect = lower value, DMSO median 0, no signal -100; OD600 change: measured here: OD600 growth, DMSO median 0, no signal -100; RFP signal change: measured here: RFP humanized mutant strains, DMSO median 0, no signal -100, concentration not given here.
Consider `COC(=O)c1c(C)cc(O)c(C)c1O`, for which the GFP signal change (wild-type ribosome) is -0.355% (inactive), the OD600 change amounted to 5.33% and the RFP signal change came out at 0.38%.

In the case of `CCOc1ccccc1N1CCN(C(=O)c2ccc3[nH]c(C)c(C)c3c2)CC1`, the GFP signal change (wild-type ribosome) was -34.6% (active), the OD600 change was -17.6% and the RFP signal change was 7.07%.

`O=C1N[C@H](Cc2ccccc2)COCc2cn(nn2)CC[C@@H]1Cc1ccc(-c2ccccc2)cc1`: the GFP signal change (wild-type ribosome) was -0.275% (inactive), the OD600 change was 6.34% and the RFP signal change worked out at -4.54%.

On to `C[C@@H](Nc1nc(-c2ccccc2)nc2c1oc1ccccc12)C(=O)O`, for which the GFP signal change (wild-type ribosome) is -25.4% (active), the OD600 change was -3.54% and the RFP signal change is 7.03%.

With `O=C(NNc1cc(Cl)cc(Cl)c1)c1c(F)cccc1Cl`, the GFP signal change (wild-type ribosome) was -4.44% (inactive), the OD600 change was found to be -4.42% and the RFP signal change worked out at -0.438%.

As to `CC1(C(=O)O)CCC(C(=O)Nc2ccc(Cl)c(Cl)c2)C1(C)C` (stereo unspecified), the GFP signal change (wild-type ribosome) was -23.4% (active), the OD600 change was -16.1% and the RFP signal change is -7.62%.

Turning to `COc1ccc(-c2cc(=O)oc3cc(OC(C)C(=O)Nc4ccc(CN5CCOCC5)cc4)ccc23)cc1` (stereo unspecified), the GFP signal change (wild-type ribosome) is -20% (active), the OD600 change turned out to be -14.2% and the RFP signal change stood at 3.54%.

For `S=c1nc2ccccc2c2nc(-c3cccnc3)[nH]n12`, the GFP signal change (wild-type ribosome) is -0.36% (inactive), the OD600 change came to -3.58% and the RFP signal change is -4.9%.

For `C[C@@H]1CCCCO[C@@H](CN(C)C(=O)Nc2cccc3ccccc23)[C@H](C)CN([C@H](C)CO)C(=O)c2cc(NS(C)(=O)=O)ccc2O1`, the GFP signal change (wild-type ribosome) was 2.97% (inactive), the OD600 change amounted to -14.8% and the RFP signal change was -1.87%.

Turning to `C[C@H]1CN(C)C(=O)c2cc(N(C)C)ccc2O[C@H]1CN(C)C(=O)OC(C)(C)C`, the GFP signal change (wild-type ribosome) is -3.1% (inactive), the OD600 change is -2.56% and the RFP signal change was 0.88%.

`O=C(C1CCC1)N1CC(=O)N2[C@@H](CO)[C@@H](c3ccc(C#Cc4cccc(F)c4)cc3)[C@@H]2C1`: the GFP signal change (wild-type ribosome) is -59.7% (inactive), the OD600 change was -79.3% and the RFP signal change is -12.2%.

Consider `NN=C(NN=Cc1ccccc1)c1ccccc1`, for which the GFP signal change (wild-type ribosome) was 3.05% (inactive), the OD600 change worked out at 19.4% and the RFP signal change was found to be -0.189%.

Take `CC(C)(C)NC(=O)NC(=O)CN1CCC(Cc2ccccc2)CC1`: the GFP signal change (wild-type ribosome) is -31.9% (active), the OD600 change was -22.7% and the RFP signal change was determined as -1.62%.

Take `Cc1ccc(CSc2nsc(C)c2C#N)cc1`: the GFP signal change (wild-type ribosome) is -24.5% (active), the OD600 change is -7.04% and the RFP signal change was -1.18%.

As for `OCc1ccc(OCCCOc2cccc3cccnc23)cc1`, the GFP signal change (wild-type ribosome) is -10.7% (inactive), the OD600 change stood at -8.81% and the RFP signal change was -4.97%.

For the molecule `Cc1ccccc1S(=O)(=O)NC(=O)C1(C)CCN1C(=O)C1(c2ccccc2)CCCC1` (stereo unspecified), the GFP signal change (wild-type ribosome) is -6.4% (inactive), the OD600 change was found to be 0.03% and the RFP signal change stood at -0.676%.

`COc1ccc(-c2ccc3c(c2)[C@H]2[C@H](CCN2C(=O)C2CCOCC2)[C@H](CO)N3C)cc1`: the GFP signal change (wild-type ribosome) was -4.42% (inactive), the OD600 change came out at -4.78% and the RFP signal change amounted to -1.56%.

On to `CN(C)C(=O)c1cccc(-c2ccc(C3[C@H]4CNC[C@@H]3N4C(=O)Nc3ccccc3F)cc2)c1` (stereo partly specified), for which the GFP signal change (wild-type ribosome) is 0.866% (inactive) and 2.44% (inactive); the OD600 change is -5.13% and 4.05%; the RFP signal change was -2.14% and 0.208%.

On to `Cc1ccc(CC2S/C(=C(/C#N)C(=O)N3CCOCC3)N(c3ccccc3)C2=O)cc1` (stereo unspecified), for which the GFP signal change (wild-type ribosome) was 7.88% (inactive), the OD600 change is 10.1% and the RFP signal change is -0.528%.

For `COC(=O)c1ccc(CSc2nc3ccccc3c(=O)n2-c2cccc(OC)c2)o1`, the GFP signal change (wild-type ribosome) was 1.15% (inactive), the OD600 change was found to be -0.729% and the RFP signal change was 0.461%.

Regarding `O=c1oc2ccccc2c(NC2CCCCC2)c1NS(=O)(=O)c1ccc(Cl)cc1`, the GFP signal change (wild-type ribosome) is 11.9% (inactive), the OD600 change is 7.09% and the RFP signal change turned out to be -0.375%.

Regarding `O=C(NCCS(=O)(=O)N1CCN(c2ccccc2)CC1)c1cc(=O)c2ccccc2o1`, the GFP signal change (wild-type ribosome) was 1.78% (inactive), the OD600 change is 2.38% and the RFP signal change is -0.491%.

Turning to `O=C(NCCc1c[nH]c2ccccc12)C1CCN(Cc2ccc(Br)cc2)CC1`, the GFP signal change (wild-type ribosome) was -52.8% (inactive), the OD600 change was determined as -78.6% and the RFP signal change came out at -12.4%.

Consider `CCOc1ccc(/C(O)=C2\C(=O)C(=O)N(c3ccc(OC)cc3)C2c2ccccc2[N+](=O)[O-])cc1` (stereo unspecified), for which the GFP signal change (wild-type ribosome) is -20.6% (active), the OD600 change is 6.17% and the RFP signal change is 5.06%.

Consider `O=C(OCC(=O)c1c[nH]c2ccccc12)c1cccc(O)c1`, for which the GFP signal change (wild-type ribosome) was -42.8% (inactive), the OD600 change was -45.1% and the RFP signal change is -14.1%.

Take `Cc1noc(C)c1S(=O)(=O)Nc1ccc2c(c1)C(=O)N([C@@H](C)CO)C[C@@H](C)[C@H](CN(C)C(=O)NC(C)C)OCCCC[C@@H](C)O2`: the GFP signal change (wild-type ribosome) was 4.36% (inactive), the OD600 change is 7.55% and the RFP signal change was -2.26%.

Turning to `C[C@@H]1CN([C@H](C)CO)C(=O)c2cc(NS(C)(=O)=O)ccc2O[C@H]1CN(C)C(=O)Nc1cccc2ccccc12`, the GFP signal change (wild-type ribosome) was 2.55% (inactive), the OD600 change came out at 10.8% and the RFP signal change was 2.43%.

In the case of `O=C(Nc1nnc(SCc2c(Cl)cccc2Cl)s1)c1cccc([N+](=O)[O-])c1`, the GFP signal change (wild-type ribosome) is 1.43% (inactive), the OD600 change is -3.04% and the RFP signal change was -1.26%.

In the case of `CN(C)C(=O)[C@H]1[C@H](CO)[C@H]2Cn3c(ccc(-c4ccc(F)cc4)c3=O)[C@H]2N1C(=O)c1ccccn1`, the GFP signal change (wild-type ribosome) was 3.15% (inactive), the OD600 change is 9.51% and the RFP signal change worked out at 0.335%.

Regarding `Cc1cccc(OCCC(=O)Nc2ccccc2C(N)=O)c1`, the GFP signal change (wild-type ribosome) is -0.179% (inactive), the OD600 change is -10.5% and the RFP signal change was 0.55%.

Regarding `O=C(NCc1ccccc1Cl)NC(=O)c1csc([N+](=O)[O-])c1`, the GFP signal change (wild-type ribosome) is 12.9% (inactive), the OD600 change was 2.99% and the RFP signal change was 1.52%.

On to `C[C@@H]1CN([C@H](C)CO)C(=O)c2cc(NC(=O)C3CCCCC3)ccc2O[C@@H]1CN(C)CC1CCCCC1`, for which the GFP signal change (wild-type ribosome) is 0.0895% (inactive), the OD600 change was 5.96% and the RFP signal change was determined as 0.317%.
